PubChem BioAssay AID1259422 (The Scripps Research Institute Molecular Screening Center, 2018)
Where “and” joins values, the source holds several entries; their conditions need not be identical. Equal values may be shown once. In all, about 640,000 compounds went through this assay and about 9,300 (1.5%) were called active. Cut-off read from the data, not from the text of the source: active = inhibition above about 32%; inactive = the rest. What follows is part of a selection rich in actives, with near analogues and random picks from the rest.

Experiment: TEAD-YAP interaction inhibition, primary screen, TEAD-YAP interaction inhibitor project, luminescence, HEK-TIYL cells (AID 1259422);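 note: 0% = median of test compound wells and 100% = reference inhibitor wells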
Details: TEAD-Gal4/YAP UAS-luciferase luminescence, at 9.12 µM, hits give high values

For CCCn1c(=N)c(C(=O)OCC)cc2c(=O)n3cc(C)ccc3nc21, which inhibition is on record?
The inhibition was 1.52% (inactive).

With O=[N+]([O-])c1ccc(NC(=S)Nc2ccc(Br)cn2)cc1 as the molecule, how does the inhibition read?
The inhibition was 2.08% (inactive).

For CC(C)=CC(=O)Nc1ccc2c(c1)OCCO2, which inhibition is on record?
The inhibition was 12.2% (inactive).

For Cc1ccc2nc(-c3cc(NC(=O)c4ccccc4C)ccc3Cl)oc2c1, which inhibition is on record?
The inhibition was -11.2% (inactive).

Which inhibition does the source give for COc1cc(Nc2nc(NCc3nc4ccccc4[nH]3)c3ncn(C(C)C)c3n2)cc(OC)c1OC here?
The inhibition was 47.9% (active).

Which inhibition does the source give for CC(C)c1ccc(OCC(O)CN2CCN(c3ccccn3)CC2)cc1 (configuration not stated) here?
The inhibition was -5.32% (inactive).

For COc1cccc(C(=O)NC(=S)Nc2ccc(Br)c(C)n2)c1, which inhibition is on record?
The inhibition was -5.25% (inactive).

For COc1ccccc1-c1cc2nc(C)c(CCC(=O)Nc3ccccc3C(N)=O)c(C)n2n1, which inhibition is on record?
The inhibition was 12.4% (inactive).

Which inhibition does the source give for Cc1ccc(NC(=O)CN2CCN(c3cccc(Cl)c3)CC2)cc1 here?
The inhibition was 5.46% (inactive).

For CCc1ccc(NC(=O)CSC2=C(C#N)C(c3ccco3)C(C(=O)Nc3ccc(Cl)cc3)=C(C)N2)cc1 (configuration not stated), which inhibition is on record?
Its inhibition is 26.3% (inactive).

For C/C(=C\C(=O)ONC(=O)c1ccccc1)NCc1ccccc1, which inhibition is on record?
The inhibition was -18.2% (inactive).

Which inhibition does the source give for CN(C)c1cc(C(=O)N2CCN(C(=O)C(C)(C)C)CC2)nc(N(C)C)n1 here?
The inhibition was 0.22% (inactive).

Which inhibition does the source give for O=C(O)c1cc(-c2ccc(-c3ccccc3)cc2)nc2ccccc12 here?
The inhibition was 84.8% (active).

Which inhibition does the source give for N#CC1=C(N)Oc2n[nH]c(-c3ccc(Cl)cc3)c2C1c1ccc2c(c1)OCO2 (configuration not stated) here?
Its inhibition is 12.5% (inactive).

With CCN(CC)c1ccc2cc(-c3nnc(Nc4ccccc4F)s3)c(=O)oc2c1 as the molecule, how does the inhibition read?
The inhibition was 2.05% (inactive).

For CCOC(=O)N1CCN(C(=O)c2ccc3c(=O)n(Cc4ccccc4Cl)c(=S)[nH]c3c2)CC1, which inhibition is on record?
Its inhibition is -2.49% (inactive).

For COc1ccc(OC(C)C(=O)Nc2ccc(C(=O)OC(C)C)cc2)cc1 (configuration not stated), which inhibition is on record?
The inhibition was 11.3% (inactive).

For COc1ccc(OC)c(N/C=C(/C#N)c2nc(-c3ccc(OC)c(OC)c3)cs2)c1, which inhibition is on record?
The inhibition was 0.19% (inactive).

For Cc1c(-n2c(-c3ccco3)nc3ccccc3c2=O)c(=O)n(-c2ccccc2)n1C, which inhibition is on record?
Its inhibition is -10.7% (inactive).

With CCc1nc2nonc2c2nc3ccccc3n12 as the molecule, how does the inhibition read?
The inhibition was -7.01% (inactive).

For O=[N+]([O-])c1ccccc1S(=O)(=O)Nc1cccc2cccnc12, which inhibition is on record?
Its inhibition is 32.8% (active).

For O=C(NC1CCN(Cc2ccccc2)CC1)c1ccc(-c2ccccc2)s1, which inhibition is on record?
The inhibition was -22.3% (inactive).

With Clc1ccccc1-c1cnn2c(N3CCOCC3)ccnc12 as the molecule, how does the inhibition read?
The inhibition was 16.7% (inactive).

With Cc1nnc(SCc2cccc3ccccc23)[nH]c1=O as the molecule, how does the inhibition read?
The inhibition was -2.21% (inactive).

For O=C(NCCCO)/C(=C/c1ccc([N+](=O)[O-])cc1)NC(=O)c1ccco1, which inhibition is on record?
The inhibition was 1.95% (inactive).

For CCOc1cc(C#N)ccc1OCC(=O)Nc1ccc(C)cc1C, which inhibition is on record?
The inhibition was 15.8% (inactive).

Which inhibition does the source give for CCOCCCn1c(SCc2cc(=O)n3ccccc3n2)nc2ccccc2c1=O here?
Its inhibition is 0.02% (inactive).

For Cc1cc2c(N(C)C3CCCCC3)ncnc2s1, which inhibition is on record?
Its inhibition is -14.3% (inactive).

Which inhibition does the source give for Cc1nc2ccc(Cc3ccc4nc(C)oc(=O)c4c3)cc2c(=O)o1 here?
Its inhibition is -1.07% (inactive).

For Cc1sc(NC(=O)c2ccc(S(=O)(=O)N(C)c3ccccc3)cc2)c(C#N)c1C, which inhibition is on record?
The inhibition was 3.35% (inactive).

For Cc1cc(/C=C2/NC(=O)NC2=O)c(C)n1-c1ccc(Cl)cc1, which inhibition is on record?
Its inhibition is 4.42% (inactive).

Which inhibition does the source give for O=C(CSc1nc2ccccc2s1)N1N=CCC1c1ccccc1 (configuration not stated) here?
The inhibition was 51.5% (active).

Which inhibition does the source give for CCOC(=O)C1CCN(C(=O)/C(=C/c2ccco2)NC(=O)c2ccc(C)c(C)c2)CC1 here?
Its inhibition is 3.59% (inactive).

Which inhibition does the source give for Cc1cccnc1NC(=S)NC(=O)c1cc2ccccc2o1 here?
Its inhibition is -26.1% (inactive).

For CCc1ccccc1NC(=O)NCCNc1cc(-n2nc(C)cc2C)nc(C)n1, which inhibition is on record?
The inhibition was -1.06% (inactive).

For Cc1ccc(C2SCC(=O)N2c2ccc(C)cc2)cc1 (configuration not stated), which inhibition is on record?
The inhibition was 35.1% (active).

Which inhibition does the source give for NS(=O)(=O)c1ccc(CCNC(=S)Nc2ccccc2F)cc1 here?
The inhibition was 0.39% (inactive).

With CC(=O)Oc1cc(C(=O)Nc2cccc(C#N)c2)cc(C(=O)Nc2cccc(C#N)c2)c1 as the molecule, how does the inhibition read?
Its inhibition is -1.56% (inactive).

For Cc1ccc(/C=C2\SC(=S)N(c3cccc(O)c3)C2=O)o1, which inhibition is on record?
The inhibition was -1.97% (inactive).

Which inhibition does the source give for Cc1ccc(-c2ncn(-c3ccc(Nc4ncc(F)c(-c5cccc(N6CCOCC6)c5)n4)cc3)n2)cn1 here?
Its inhibition is 28.1% (inactive).

With Cc1cccc(C(=O)Oc2ccc(/C=C3/SC(=Nc4ccccc4Cl)NC3=O)cc2)c1 as the molecule, how does the inhibition read?
The inhibition was 0.81% (inactive).

Which inhibition does the source give for O=C(Nc1ccc(Cl)c(S(=O)(=O)c2ccc(Cl)cc2)c1)c1cc(Br)cc(Br)c1O here?
The inhibition was -6.46% (inactive).

With O=[N+]([O-])c1ccccc1Oc1cccc2cccnc12 as the molecule, how does the inhibition read?
The inhibition was -9.26% (inactive).

With CCOC(=O)C1CCN(Cn2[nH]c3nc4ccccc4n3c2=S)CC1 as the molecule, how does the inhibition read?
Its inhibition is -6.77% (inactive).

For CCOc1cccc(-c2cc(C(=O)N/N=C/c3ccccc3O)[nH]n2)c1, which inhibition is on record?
The inhibition was -2.87% (inactive).

With COc1ccc(Cn2nnc(C(=O)Nc3cccc(Cl)c3)c2N)cc1 as the molecule, how does the inhibition read?
Its inhibition is -9.56% (inactive).

With COc1ccc(CNc2c(-c3ccccc3O)nc3cnccn23)cc1 as the molecule, how does the inhibition read?
The inhibition was 67.4% (active).

Which inhibition does the source give for COc1ccc(OC(C)C(=O)Nc2ccc3ccccc3c2)cc1 (configuration not stated) here?
The inhibition was 39.1% (active).

With CC(C)n1cnc2c(NCc3nc4ccccc4[nH]3)nc(Cl)nc21 as the molecule, how does the inhibition read?
The inhibition was 61.8% (active).

For CCOC(=O)CSC1=C(C#N)C(c2ccccc2)CC(=O)N1 (configuration not stated), which inhibition is on record?
Its inhibition is 53.9% (active).

For COc1ccc2c(c1OC)C(=O)N(c1ncn[nH]1)C2, which inhibition is on record?
Its inhibition is 3.4% (inactive).

With Cc1ccccc1C1=NN2C(=N)/C(=C/c3c(C)nn(-c4ccccc4)c3Cl)C(=O)N=C2S1 as the molecule, how does the inhibition read?
Its inhibition is -14.8% (inactive).

For CC(Oc1ccc(Cl)cc1Cl)C(=O)Nc1ccc(C(=O)O)cc1 (configuration not stated), which inhibition is on record?
Its inhibition is 11.5% (inactive).

With COc1cc(/C=C2/SC(=S)N(CC(=O)O)C2=O)cc2c1OCO2 as the molecule, how does the inhibition read?
Its inhibition is 2.97% (inactive).

Which inhibition does the source give for Cc1nc(-c2cncc(-c3ccc(F)cc3)c2)cc(=O)[nH]1 here?
The inhibition was 5.59% (inactive).

For NC(=O)c1ccc(N=Cc2cccc(O)c2O)cc1, which inhibition is on record?
Its inhibition is -12.1% (inactive).

Which inhibition does the source give for CCOc1ccc(NC(=O)c2ccc(C#N)cc2F)cc1 here?
Its inhibition is -9.3% (inactive).

For COc1ccccc1N/C=C/C(=O)c1ccc(OC)c(OC)c1, which inhibition is on record?
The inhibition was -24% (inactive) and -18.3% (inactive).

Which inhibition does the source give for COc1cc(Nc2ccnc(Nc3ccncc3)n2)cc(OC)c1OC here?
Its inhibition is 3.91% (inactive).

Which inhibition does the source give for Cc1ccc(OCc2nc3ccccc3n2CC(=O)Nc2cc(C)on2)cc1 here?
The inhibition was -69.6% (inactive).

With O=C(Nc1cccc2ncccc12)c1sc2ccccc2c1Cl as the molecule, how does the inhibition read?
Its inhibition is -3.37% (inactive).

Which inhibition does the source give for FC(F)Oc1ccc(-c2csc(=Nc3cccnc3)n2C2CC2)cc1 here?
The inhibition was 50.1% (active).

Which inhibition does the source give for CN1CCN(c2ccc(-c3nc4ccc(C(=O)NCc5ccccc5)cc4s3)cc2)CC1 here?
Its inhibition is 3.92% (inactive).

For COc1ccc(NC(=S)Nc2ccc(OC)cc2)cc1, which inhibition is on record?
The inhibition was -17.9% (inactive).

Which inhibition does the source give for COc1cccc(OCC(=O)N2CCC3(CC2)OCc2ccccc2O3)c1 here?
The inhibition was -8.9% (inactive).

Which inhibition does the source give for O=C1OCC2=C1C(c1ccc([N+](=O)[O-])cc1)c1cc3c(cc1N2)OCO3 (configuration not stated) here?
The inhibition was 51.2% (active).

With O=C(Nc1ccc(Oc2ccccc2)cc1)c1ccc2c(=O)n(CCc3ccccc3)c(=S)[nH]c2c1 as the molecule, how does the inhibition read?
Its inhibition is 4.57% (inactive).

Which inhibition does the source give for CCCn1c(SCC(=O)N2CCc3ccccc32)nnc1-c1ccncc1 here?
Its inhibition is -1.7% (inactive).

Which inhibition does the source give for CCOc1ccc(-n2cc(-c3ccccc3)c3c(N4CCCC(C)C4)ncnc32)cc1 (configuration not stated) here?
Its inhibition is -7.09% (inactive).

For Brc1ccc2ncnc(NCc3cccnc3)c2c1, which inhibition is on record?
The inhibition was 34.6% (active).

Which inhibition does the source give for CCOc1ccccc1C(=O)Nc1c(C(=O)Nc2ccccc2F)oc2cccnc12 here?
Its inhibition is 41.9% (active).

Which inhibition does the source give for CC(C)(C)C(=O)Nc1scc(-c2ccc(Br)cc2)c1C(=O)O here?
Its inhibition is 38.7% (active).

With COc1ccc(/C=N/N=C2/NC(=O)CS2)c(OC)c1 as the molecule, how does the inhibition read?
Its inhibition is -13.7% (inactive).

With COc1ccc(-c2cc(C(F)(F)F)n3nc(C(=O)NCc4ccccc4Cl)cc3n2)cc1 as the molecule, how does the inhibition read?
Its inhibition is -8.37% (inactive).

For CC(C)N(CCNC(=O)c1ccnc(Nc2ccc(C(F)(F)F)cc2)c1)C(C)C, which inhibition is on record?
Its inhibition is -16% (inactive).

With Cc1ccc(CC(=O)Nc2ccc(Cl)c([N+](=O)[O-])c2)cc1 as the molecule, how does the inhibition read?
The inhibition was -2.28% (inactive).

Which inhibition does the source give for N#Cc1cnn(-c2nc3ccccc3[nH]2)c1N here?
The inhibition was -4.74% (inactive).

Which inhibition does the source give for COc1ccc(N=C2SC(C(=O)NCCc3ccccc3)CC(=O)N2CCc2ccc(OC)c(OC)c2)cc1 (configuration not stated) here?
Its inhibition is 7.83% (inactive).

For CCCn1nnnc1NC(=S)NC(=O)c1cc2ccccc2o1, which inhibition is on record?
The inhibition was 35.9% (active).

With FC(F)(F)c1cccc(N2CCN(CCN3CCOCC3)CC2)c1 as the molecule, how does the inhibition read?
The inhibition was -6.06% (inactive).

For C/C(=N\NC(=O)c1nnn(-c2nonc2N)c1C)c1ccc(Cl)c(Cl)c1, which inhibition is on record?
Its inhibition is -6.68% (inactive).

Which inhibition does the source give for CC1=NN(c2ccccc2)C(=O)C1/C=C1\SC(=O)NC1=O (configuration not stated) here?
The inhibition was 13.7% (inactive).

Which inhibition does the source give for O=[N+]([O-])c1ccc(-c2csnn2)cc1 here?
Its inhibition is -3.36% (inactive).

For COc1ccc(-c2cnn3c(N4CCOCC4)ccnc23)c(OC)c1, which inhibition is on record?
Its inhibition is -6.8% (inactive).

For CN(CCC#N)C(=O)Cn1ncc2c1-c1ccccc1OC2, which inhibition is on record?
The inhibition was 4.76% (inactive).

For COc1ccc(CNS(=O)(=O)c2ccc(Oc3ccc(S(=O)(=O)NCc4ccc(OC)cc4)cc3)cc2)cc1, which inhibition is on record?
The inhibition was 55.4% (active).

With COc1ccc(CNc2nc(Nc3ccc(OC)cc3)nc3cc(OC)c(OC)cc23)cc1 as the molecule, how does the inhibition read?
Its inhibition is 1.6% (inactive).

With CC(C)(CO)Nc1ncnc(N)c1[N+](=O)[O-] as the molecule, how does the inhibition read?
The inhibition was 50.6% (active).

Which inhibition does the source give for Cc1cc(N2CCCCC2)nc(NCCNC(=O)C2CCCO2)n1 (configuration not stated) here?
The inhibition was 42.3% (active).

With Cc1ccc(C)c(C(=O)Nc2ccc3c(c2)N(S(=O)(=O)c2ccc(F)cc2)CCC3)c1 as the molecule, how does the inhibition read?
The inhibition was -2.68% (inactive).

With CNC(=O)c1ccccc1Nc1cc(Nc2ccc(C(=O)N(C)C)cc2)ncc1C(F)(F)F as the molecule, how does the inhibition read?
Its inhibition is 77.1% (active).

For Cc1ccc(OCCSc2nc(N)cc(=O)[nH]2)cc1, which inhibition is on record?
The inhibition was -7.78% (inactive).
